Laboratory results from PubChem BioAssay (NCI).
About 79,000 compounds went through this panel and 15% of them were active in at least one assay; those are over-represented in the sample as a whole. Calls of active or inactive are those of the source. No stated cut-off is given here; in the data, active means growth inhibition above about 70%; inactive means the rest.

Assay: NCI Yeast Anticancer Drug Screen. Data for the mlh1 rad18 strain (AID 175)
Conditions: S. cerevisiae mlh1 rad18 strain growth inhibition; at 50.0 µM (retest, dose inferred, filed as 5.0); active compounds read high
Summary of the method: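 Inhibition values reflect reduced growth of mutant yeast versus vehicle-treated controls following compound exposure; the mutations affect DNA damage repair.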

Row | Compound | growth inhibition
1 | Cc1cccc2c(C(O)CBr)cc(-c3ccc(Cl)cc3)nc12 (stereo unspecified) | 95% (active)
2 | CN(C)C[C@H]1CC[C@@H](CN(C)C)C1=O | 54% (inactive)
3 | CC1=C(SCCO)C(=O)c2ccccc2C1=O | 62% (inactive)
4 | COC(=O)CCNc1c2ccccc2nc2cccc([N+](=O)[O-])c12 | 99% (active)
5 | CC(/C=C/c1ccc2c(c1)OCO2)[N+](=O)[O-] (stereo unspecified) | 98% (active)
6 | COC(=O)C1=C(C)NC(C)=C(C(=O)OCCCN2CCC(c3ccccc3)(c3ccccc3)CC2)C1c1cccc([N+](=O)[O-])c1 (stereo unspecified) | 98% (active)
7 | CCOC(=O)c1cnc2c(C(F)(F)F)cccc2c1N=[N+]=[N-] | 21% (inactive)
8 | O=[N+]([O-])c1cc2no[n+]([O-])c2cc1N1CCCCC1 | 89% (active)
9 | COC(=O)c1ccc(NCC2=CC(=O)C=CC2=O)cc1O | 93% (active)
10 | CCCCCCCCNC(=O)C1=C(C)NC(C)=C(C(=O)NCCCCCCCC)C1 | -5% (inactive)
11 | S=C(Nc1ccc(Cl)c(Cl)c1)SCc1ccc2c(c1)OCO2 | 97% (active)
12 | O=S(=O)(CCCl)c1ccccc1Cl | 81% (active)
13 | Nc1ccccc1CC(O)C(=O)O (stereo unspecified) | 94% (active)
14 | CN(C)c1ccc(Sc2ccc3nc(N)nc(N)c3c2)cc1 | 34% (inactive)
15 | CC(C)C1=CCC2C(=C1)CCC1C(C)(C(=O)O)CCCC21C (stereo unspecified) (tested in a mixture with another compound) | 98% (active)
16 | Cc1ccc(S(=O)(=O)Oc2cc(Cl)c(Cl)cc2Cl)cc1 | 53% (inactive)
17 | CSC(=S)Nc1cc(C)ccn1 | 99% (active)
18 | CC(Br)C(=O)c1ccc2cc(Br)c3ccccc3c2c1 (stereo unspecified) | 38% (inactive)
19 | O=C(Nc1ccccc1)OCCc1ccc(Cl)c(Cl)c1 | 60% (inactive)

Row | Compound | growth inhibition
20 | O=Cc1cccc2ccc3ccccc3c12 | 82% (active)
21 | O=[N+]([O-])CC(SCc1ccccc1)c1ccc2c(c1)OCO2 (stereo unspecified) | 97% (active)
22 | CC1(Cl)CC(O)C2(CC1Br)C1(C)OC1C1OC1(Br)C2(C)C (stereo unspecified) | 80% (active)
23 | Cc1cc(O)cc(O)c1N=Nc1ccc([N+](=O)[O-])cc1 | 99% (active)
24 | CCCCCCCCCCCCCC[N+](C)(CC(=O)[O-])Cc1ccccc1 (stereo unspecified) | 99% (active)
25 | CC1=NN(c2cccc(Cl)c2)C(=O)C1 | 100% (active)
26 | CC(=O)OCc1ccc(O)c(C=O)c1 | 61% (inactive)
27 | Cc1ccc2ccc3cccc4ccc1c2c34 | 52% (inactive)
28 | Cc1nc(-[n+]2nc(-c3ccncc3)nn2-c2ccccc2)sc1C | 48% (inactive)
29 | C(CCSC1=NCCN1)CSC1=NCCN1 (tested in a mixture with another compound) | 98% (active)
30 | CCCCCCCCCCC(=O)Cl | 99% (active)
31 | COC1C=COC2(C)Oc3c(C)c(O)c4c(c3C2=O)/C(=N/C2CCC(O)OC2C)C=C(NC(=O)/C(C)=C\C(=O)C2CC2C(O)C(C)C(O)C(C)C(OC(C)=O)C1C)C4=O (stereo unspecified) | 48% (inactive)
32 | S=c1[nH]nc(Nc2ccc(Cl)cc2)s1 | 19% (inactive)
33 | O=C1CSC(/C=C/c2ccccc2)N1c1ccc(-c2ccc(-n3c(-c4ccccc4)nc4ccccc4c3=O)cc2)cc1 (stereo unspecified) | 91% (active)
34 | O=C1C=CC(=O)N1c1ccc2c(c1)Cc1cc(NC(=O)C(F)(F)F)ccc1-2 | 93% (active)
35 | Brc1ccc(-c2cc3c(cc2C2SCCS2)OCO3)cc1 | 76% (active)
36 | Oc1ccc2ccccc2c1C(c1ccc(Cl)cc1)c1c(O)ccc2ccccc12 | 99% (active)
37 | C[CH2][Sn]([CH2]C)([O]C(=O)C(OC(C)=O)c1ccccc1)[O]C(=O)C(OC(C)=O)c1ccccc1 (stereo unspecified) | 10% (inactive)
38 | Cc1ccc2ccc(O)cc2c1 | 63% (inactive)

Same assay, conditions: S. cerevisiae mlh1 rad18 strain growth inhibition; at 50.0 µM; active compounds read high

Row | Compound | growth inhibition
39 | Cc1cccc2c(C(O)CBr)cc(-c3ccc(Cl)cc3)nc12 (stereo unspecified) | 95.3% (active)
40 | CN(C)C[C@H]1CC[C@@H](CN(C)C)C1=O | 75% (active)
41 | CC1=C(SCCO)C(=O)c2ccccc2C1=O | 81.1% (active)
42 | COC(=O)CCNc1c2ccccc2nc2cccc([N+](=O)[O-])c12 | 81.1% (active)
43 | CC(/C=C/c1ccc2c(c1)OCO2)[N+](=O)[O-] (stereo unspecified) | 99.4% (active)
44 | COC(=O)C1=C(C)NC(C)=C(C(=O)OCCCN2CCC(c3ccccc3)(c3ccccc3)CC2)C1c1cccc([N+](=O)[O-])c1 (stereo unspecified) | 92.7% (active)
45 | CCOC(=O)c1cnc2c(C(F)(F)F)cccc2c1N=[N+]=[N-] | 94.8% (active)
46 | O=[N+]([O-])c1cc2no[n+]([O-])c2cc1N1CCCCC1 | 91.5% (active)
47 | COC(=O)c1ccc(NCC2=CC(=O)C=CC2=O)cc1O | 92.2% (active)
48 | CCCCCCCCNC(=O)C1=C(C)NC(C)=C(C(=O)NCCCCCCCC)C1 | -23.8% (inactive)
49 | S=C(Nc1ccc(Cl)c(Cl)c1)SCc1ccc2c(c1)OCO2 | 88.7% (active)
50 | O=S(=O)(CCCl)c1ccccc1Cl | 90.2% (active)
51 | Nc1ccccc1CC(O)C(=O)O (stereo unspecified) | 92.7% (active)
52 | CN(C)c1ccc(Sc2ccc3nc(N)nc(N)c3c2)cc1 | 51.8% (inactive)
53 | CC(C)C1=CCC2C(=C1)CCC1C(C)(C(=O)O)CCCC21C (stereo unspecified) (tested in a mixture with another compound) | 76.5% (active)
54 | Cc1ccc(S(=O)(=O)Oc2cc(Cl)c(Cl)cc2Cl)cc1 | 2.3% (inactive)
55 | CSC(=S)Nc1cc(C)ccn1 | 83.8% (active)
56 | CC(Br)C(=O)c1ccc2cc(Br)c3ccccc3c2c1 (stereo unspecified) | 68.3% (inactive)
57 | O=C(Nc1ccccc1)OCCc1ccc(Cl)c(Cl)c1 | 58.9% (inactive)

Row | Compound | growth inhibition
58 | O=Cc1cccc2ccc3ccccc3c12 | 98.8% (active)
59 | O=[N+]([O-])CC(SCc1ccccc1)c1ccc2c(c1)OCO2 (stereo unspecified) | 89.2% (active)
60 | CC1(Cl)CC(O)C2(CC1Br)C1(C)OC1C1OC1(Br)C2(C)C (stereo unspecified) | 62.6% (inactive)
61 | Cc1cc(O)cc(O)c1N=Nc1ccc([N+](=O)[O-])cc1 | 55.8% (inactive)
62 | CCCCCCCCCCCCCC[N+](C)(CC(=O)[O-])Cc1ccccc1 (stereo unspecified) | 99.1% (active)
63 | CC1=NN(c2cccc(Cl)c2)C(=O)C1 | 44% (inactive)
64 | CC(=O)OCc1ccc(O)c(C=O)c1 | 48.7% (inactive)
65 | Cc1ccc2ccc3cccc4ccc1c2c34 | 70.3% (active)
66 | Cc1nc(-[n+]2nc(-c3ccncc3)nn2-c2ccccc2)sc1C | 76.2% (active)
67 | C(CCSC1=NCCN1)CSC1=NCCN1 (tested in a mixture with another compound) | 99% (active)
68 | CCCCCCCCCCC(=O)Cl | -13.4% (inactive)
69 | COC1C=COC2(C)Oc3c(C)c(O)c4c(c3C2=O)/C(=N/C2CCC(O)OC2C)C=C(NC(=O)/C(C)=C\C(=O)C2CC2C(O)C(C)C(O)C(C)C(OC(C)=O)C1C)C4=O (stereo unspecified) | 17.9% (inactive)
70 | S=c1[nH]nc(Nc2ccc(Cl)cc2)s1 | 92.6% (active)
71 | O=C1CSC(/C=C/c2ccccc2)N1c1ccc(-c2ccc(-n3c(-c4ccccc4)nc4ccccc4c3=O)cc2)cc1 (stereo unspecified) | 84.3% (active)
72 | O=C1C=CC(=O)N1c1ccc2c(c1)Cc1cc(NC(=O)C(F)(F)F)ccc1-2 | 86% (active)
73 | Brc1ccc(-c2cc3c(cc2C2SCCS2)OCO3)cc1 | 33.5% (inactive)
74 | Oc1ccc2ccccc2c1C(c1ccc(Cl)cc1)c1c(O)ccc2ccccc12 | 54% (inactive)
75 | C[CH2][Sn]([CH2]C)([O]C(=O)C(OC(C)=O)c1ccccc1)[O]C(=O)C(OC(C)=O)c1ccccc1 (stereo unspecified) | 18.4% (inactive)
76 | Cc1ccc2ccc(O)cc2c1 | 48.5% (inactive)
